High-throughput results as filed in PubChem.
The sample as a whole holds a higher share of hits than the screen did.
Pf Dd2 growth: blocks in vitro growth of P. falciparum Dd2; Potency, µM (highest dose often 28.9 µM), inactives show top-dose activity, negative = inhibition, most hits filed as inhibitors; actives 4.3% (n = 120,000); P. falciparum Dd2 growth, SYBR Green, 72 h; active means well fitted inhibition curve with a large enough effect;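 further: plate controls were DMSO vehicle for no effect and reference drug for full effect; nearly all actives have a fitted effect of over 65% in size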
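Infected erythrocytes (Dd2, 0.3% parasitemia, 2.5% hematocrit final) are added to compound in RPMI-1640/Albumax II medium, grown 72 h at 37C in low oxygen, then lysed with saponin/Triton-X containing SYBR Green and read by fluorescence.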
Active calls of the source: *; i = inactive; [ ] = dose if it differs, or a comment. Potency means the concentration at half of the fitted maximal effect.

SMILES	Pf Dd2 growth
CN1CCC(Oc2nccnc2N2CCc3ccccc3C2)C1 (stereo not given)	8.9µM*
COc1ccc(N2CC3(C2)CN(c2ccccc2)C(=O)O3)cc1OC	24%[44.1 µM]
CC(C)CC(=O)NC[C@@H]1C[C@H](F)CN1C(=O)CCCc1cccs1	-17%
Cc1csc(Nc2ccc3ncn(Cc4ccccc4)c(=O)c3n2)n1	11µM*
CCCNC(=O)C1CCN(c2cc(C)nc3c(-c4ccc(OC)c(OC)c4)c(C)nn23)CC1	i
O=C1CC(c2noc(Cc3ccc(F)cc3)n2)CN1c1ccc(F)c(Cl)c1 (stereo not given)	-1%
Cc1ccc(C(=O)N2CCCN(CC3CC3)C(C(C)C)C2)cn1 (stereo not given)	-16%
O=C(C1CC1)N1CCc2nc(-c3ccc(Cl)cc3)nc(-c3ccccc3)c2C1	i
CN(Cc1ccccc1)Cc1nnc(C(=O)N2CCC[C@@H]2c2ccc(Br)cc2)n1Cc1ccccc1	i
O=C(NCCc1ccccc1)c1ccc(Cn2c(SCc3cccc(F)c3)nc3cccnc32)cc1	13µM*
Cc1noc(C)c1[S+](=O)([O-])N1CC(Oc2ccc(F)cc2F)C1	-11%
Cc1cn2nnc(C(=O)NCCc3cccs3)c2c(=O)[nH]1	-6%
COCCN1CCOC[C@H]2CCN(C(=O)c3cccc4[nH]ccc34)C[C@H]21	i
Cc1n[nH]c(C)c1CNC(=O)CCC[C@@H]1[C@H]2CCCN3CCC[C@@H](CN1Cc1ccccc1)[C@@H]23	-12%
C=CCOC(=O)C1=C(C)N=C2SC=C(CC(=O)N3CCCC3)N2C1c1ccccc1Cl (stereo not given)	-24%
Cc1cnc(CC2CCN(S(=O)(=O)c3ccc4c(c3)CCC4)C2)n1CC1CC1 (stereo not given)	-16%
CC(C)N1C[C@@H]2C[C@H]1C(=O)N(CC1CC1)c1ccccc1O2	11µM*
O=C1CCC(C(=O)N2CCSCC2)CN1CCc1cccc(F)c1 (stereo not given)	0%
COc1ccc2[nH]cc(CCNC(=O)c3cnn(-c4ccccc4Cl)c3C3CCN(C(=O)OC(C)(C)C)CC3)c2c1	5.6µM*
CN(CC1CCOCC1)C(=O)Nc1ccc(Cl)cc1F	-17%
COc1ccc(CCNC(=O)c2ccc3c(c2)N(Cc2ccc(Cl)cc2)C(=O)c2ccccc2S3)cc1OC	7.9µM*
CCN1CCN(c2ncc3c(n2)CCN(Cc2cccc(F)c2F)C3)CC1	32%[5.79 µM]
COc1ccccc1-c1nc(C2CC(=O)N(C3CCCCC3)C2)no1 (stereo not given)	i
COc1cccc(-c2cc(C3CCN(C(=O)Nc4cccc(SC)c4)CC3)[nH]n2)c1	-28%
Cc1ccc(-n2c(/C=C/c3cccs3)nc3ccccc3c2=O)cc1C	8.9µM*
SMILES	Pf Dd2 growth
CC(=O)N1CC2(CCN(Cc3ccc(Cl)cc3)CC2)Cc2ccccc21	-21%
CCOc1ccc(-n2c(-c3ccc(OC)cc3)cc3c2CC(C)(C)CC3=O)cc1	10%
COc1ccc(Cn2c(=O)[nH]c3cc(C(=O)N4CCN(c5ccccc5)CC4)ccc3c2=O)cc1	3%
CCCN(CC1CCOC1)C(=O)NC(C)C (stereo not given)	9%[5.79 µM]
O=C(Nc1ccc(Oc2ccccc2)cc1)N[C@H]1CO[C@H]2[C@@H]1OC[C@H]2OC(=O)Nc1cccc2ccccc12	i
CN(C)c1ccc2ncc(Nc3ccccc3Cl)n2n1	-16%[44.1 µM]
Cc1ccc(-c2cc(N3CCCN(C(=O)Cc4ccccc4Cl)CC3)n[nH]2)cc1C	i
Cc1ccc(-n2c(/C=C/c3cc(Br)cs3)nc3ccccc3c2=O)cc1C	i
CS(=O)(=O)N1CCC(C2CCN(C(=O)c3ccc4[nH]ccc4c3)C2)CC1 (stereo not given)	-11%
CCNC(=O)N(C1CC1)C1CCOC2(CCN(C(=O)C3(c4ccccc4)CC3)CC2)C1 (stereo not given)	-21%
COc1cccc(-c2cc(-c3c(C)noc3C)c3cncn3c2)c1OC	-19%[44.1 µM]
CC(C)C[C@@H]1N[C@H](C(=O)NC2CCC2)Cc2cn(Cc3ccncc3)c3cccc1c23	-28%[44.1 µM]
Cn1nc(C2CCCN(C(=O)Cc3ccsc3)C2)n(C2CCCC2)c1=O (stereo not given)	-16%
Cc1ccc(C(=O)NC2CCN(c3cc(-c4cccs4)[nH]n3)CC2)cc1F	11µM*
COc1ccc(C(=O)N2CCc3ccc(C(=O)NCc4ccncc4)cc32)cc1	i
Oc1ccccc1CN1CCNc2cnc(Nc3ccccc3)cc2C1	i
CC(C)Oc1cccc2c1c(NC(=O)c1ccn(C)n1)nn2Cc1ccccc1	8.9µM*
COc1cccc(S(=O)(=O)N2CCC3(CC2)N(C)C(=O)CS3=O)c1 (stereo not given)	2%
O=C(Cn1cccc1-c1nc(-c2ccccc2)no1)NCCc1ccc(Cl)cc1	39%
C=CCS(=O)(=O)N1CCCC(CCc2cccc(OC)c2)C1 (stereo not given)	-16%
COc1ccc2c(CNC3CCCCCC3)c(C(=O)O)n(Cc3ccc(C)cc3)c2c1	8.9µM*
CC(=O)N1CC2(Cc3ccccc31)CN(C(=O)c1ccccc1C)C2	5%[44.1 µM]
COc1ccccc1CNC[C@H]1O[C@@H]2C[C@@H](CC(=O)NC(C)C)O[C@@H]2[C@@H]1O	32%[44.1 µM]
CCc1ccc(NC(=O)CN(c2ccc(C)cc2)S(=O)(=O)c2c(C)nn(C)c2C)cc1	-13%
O=C1NC2(CCN(CC3CCCC3)CC2)COc2ccccc21	-10%[44.1 µM]
SMILES	Pf Dd2 growth
Cc1nnc(N2CCCC(C(=O)NCc3ccccc3F)C2)c2nn(-c3ccc(Cl)cc3)c(C)c12 (stereo not given)	1%
CC(=O)N1CCC(Cc2noc(C3CC3)n2)C1 (stereo not given)	2%
O=C(NCc1cccnc1Oc1ccccc1)c1ccccn1	1%
CCC1(C(=O)O)CCCCC(=O)N1 (stereo not given)	10%
COC[C@@H]1CN(c2ncccn2)C[C@H]1C(=O)Nc1ccc(OC)nc1	14%
Cc1ccc([S+](=O)([O-])N2CCC(c3nn(-c4ccc(F)cc4)c(=O)[nH]3)CC2)cc1	8.9µM*
O=C1NCCCCCCN(C(=O)Cc2cccc(F)c2)[C@H]2CCC[C@@H]12	-1%
CCOc1ccc(C(=O)NC2CCN(c3cn[nH]c(=O)c3)CC2)cc1	i
COCC(=O)NC[C@H]1OC[C@@H](NCc2ccc(C)cc2)[C@@H]1O	11%[44.1 µM]
CCOC(=O)c1ccc(Nc2nc3ccccc3n3c(C)nnc23)cc1	-24%
Cn1cccc1CN1CCC2(CC1)COc1ccccc1C(=O)N2	5.6µM*
Cc1c(F)cccc1NC(=O)N1CC(c2nnc(-c3ccncc3)o2)C2(CCOCC2)C1 (stereo not given)	i
Cc1ccc(C(=O)Nc2ccc(-c3nnc4n3CCCC4)cc2)s1	5.6µM*
Cc1cn2nnc(C(=O)N3CCC(C(=O)NCc4ccccc4Cl)CC3)c2c(=O)[nH]1	-8%
CNC(=O)C1(N2CCC[C@H]2C(=O)NCCN(C)C)CCCCC1	7%[44.1 µM]
COC1C(=O)N(CC2CC2)C12CCN(S(=O)(=O)c1cccc3cccnc13)CC2 (stereo not given)	-7%
COC(=O)CNC(=O)c1cc(-c2ccccc2OC)nc2c1cnn2C	84%
Cc1nc(-c2c3n(c(=O)n(CC(=O)Nc4ccc(F)c(Cl)c4)c2=O)CCCC3)no1	-17%
COc1ccc(NC(=O)CCCSc2nc(-c3ccco3)cc(C(F)(F)F)n2)cc1	85%
CC(=O)Nc1cccc(-c2cc3c(ccn3C)c(C(=O)NCCc3cnc[nH]3)n2)c1	5µM*
CCCC1=Nc2cc(C(=O)NCCc3ccc(OC)c(OC)c3)ccc2Sc2ccc(C)cc21	10µM*
CCc1ccc(S(=O)(=O)c2nnn3c2nc(NCc2ccc(F)cc2)c2ccccc23)cc1	-24%
CN1C(=O)CC(C(=O)O)C12CCN(C(=O)C1(c3ccccc3)CC1)CC2 (stereo not given)	5%
CCC(=O)N1CCc2cc(Br)cc(S(=O)(=O)N3CCCC(C(=O)Nc4ccc(OC)cc4OC)C3)c21 (stereo not given)	19%
CC(=O)NC1(C)CCN(Cc2cnc(-c3cccc(N(C)C)c3)s2)CC1	12%[44.1 µM]
